# Screens deposited in PubChem by several laboratories.
# Most compounds without a hit are left out; they make up all but 0.92% or so of the library.
# RecA intein inh: Mtb RecA intein splicing inhibition | P9WHJ3 | cell-free RecA intein splicing, fluorescence | inhibition, % (test concentration not listed) | 0.75% of 290,000 active | AID 2221; in the data active = inhibition above about 30%
# Mtb hypoxia inh: Mtb hypoxia fluorescent reporter inhibition. M. tuberculosis hypoxia-regulated fluorescent reporter, fluorescence. fluorescence inhibition, % (no concentration beside the values). 0.1% of 300,000 active. AID 1159583; in the data active = fluorescence inhibition mostly above about 23%, no sharp cut-off; inactive = mostly below about 17%
# Mtb betalactam: beta-lactam sensitization of Mtb H37Rv. M. tuberculosis H37Rv growth with meropenem, percent inhibition. inhibition, % at 25 µM. 0.27% of 330,000 active;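 note: growth measured after seven days incubation then overnight dye step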
# Mtb UGM inh: inhibitors of M. tuberculosis UDP-galactopyranose mutase. purified UGM, fluorescence polarization probe displacement. 0.06% of 320,000 active. P9WIQ1. inhibition, % at 10 µM. AID 504406; in the data active = inhibition above about 10%, passing the limit was not always enough
# FadD28 binding: M. tuberculosis FadD28 bisubstrate binding inhibition; FadD28 bisubstrate probe binding, fluorescence polarization; inhibition, % at 12.5 µM; 0.22% of 360,000 active; AID 588549; in the data active = inhibition above about 8.5%, passing the limit was not always enough
# Rv3671c protease: inhibits the M. tuberculosis serine protease Rv3671c | inhibition, % at 5.96 µM | P9WHR9 | AID 2606 | 0.048% of 320,000 active; in the data active = inhibition above about 38%;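 note: extracellular domain of Rv3671c used as enzyme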
# Target sequence (P9WHR9 whole entry, looked up, the tested form may be a part): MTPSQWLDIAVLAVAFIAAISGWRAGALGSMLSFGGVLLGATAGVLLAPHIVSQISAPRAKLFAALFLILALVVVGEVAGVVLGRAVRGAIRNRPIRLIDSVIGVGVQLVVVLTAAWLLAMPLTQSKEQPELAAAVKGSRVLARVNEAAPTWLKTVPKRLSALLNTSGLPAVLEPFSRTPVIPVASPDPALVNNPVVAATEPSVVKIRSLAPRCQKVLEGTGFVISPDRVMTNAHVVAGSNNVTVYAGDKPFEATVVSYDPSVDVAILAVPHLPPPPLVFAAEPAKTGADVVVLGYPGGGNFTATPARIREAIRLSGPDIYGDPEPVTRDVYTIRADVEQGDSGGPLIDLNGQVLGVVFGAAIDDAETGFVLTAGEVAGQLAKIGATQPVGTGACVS
# GFP chromo cs: counter-screen GFP chromophore formation inhibition | AID 434968 | cell-free GFP chromophore formation, fluorescence | EC50, µM | 83% of 2,100 active | shares compounds with RecA intein inh
# A number is an active result; 0 = inactive; ? = inconclusive; - = no result given. Unless noted, the rule behind the calls is not given here.
SMILES,RecA intein inh,Mtb hypoxia inh,Mtb betalactam,Mtb UGM inh,FadD28 binding,Rv3671c protease,GFP chromo cs
Cc1nn(-c2cccc(Cl)c2)c2c1C(c1ccncc1)C(C#N)=C(N)O2 (stereo not drawn),57.1,0,0,0,0,0,23
COc1ccccc1CN1CCSCC1,33,0,0,0,0,0,25
CCSC1=N/C(=C\c2ccc(-c3ccccc3[N+](=O)[O-])o2)C(=O)S1,0,-,0,0,0,0,-
CCC(=O)N(C1=C(NC(C)C)C(=O)c2ccccc2C1=O)C(C)C,0,0,0,0,0,0,-
CC(CC(=O)Nc1cc(C)ccn1)=NNC(=O)c1ccccc1C,-,0,-,-,-,-,-
O=C(NN=C/C(Br)=C/c1ccccc1)c1cc(-c2ccco2)[nH]n1,-,0,-,-,-,-,-
COc1ccc(NC2=C(NCCO)C(=O)c3ccccc3C2=O)cc1,56.0,0,0,0,0,0,31
CCOC(=O)/C(C#N)=C\c1cccnc1,0,0,0,0,0,0,-
CC(=O)Nc1ccc(N(CC(=O)NC2CCCCC2)C(=O)Cn2nnc(-c3ccccc3)n2)cc1,0,0,0,0,0,0,-
CCC1Nc2ncnc(N3CCc4ccccc4C3)c2N(Cc2ccc(Cl)cc2)C1=O (stereo not drawn),-,0,0,0,0,0,-
C/C(CC(=O)Nc1cc(C)ccn1)=N\NC(=O)c1cccc(F)c1,43,-,0,0,0,0,33
COC(CNC(=O)c1ccc2c3c(onc13)-c1ccccc1C2=O)OC,53.1,0,0,27.0,0,0,20.1
CC(C)(c1ccccc1)c1ccc(OCC2CO2)cc1 (stereo not drawn),41,0,0,0,0,0,0
CC(C)(C)c1ccc(CC(=O)N2CCC2(C)C(=O)Nc2cccc3cccnc23)cc1 (stereo not drawn),-,-,-,-,0,-,-
COC(=O)c1ccccc1NC(=S)NC(=O)c1ccc(C)cc1,36,0,0,0,0,0,0.49
Cc1nn(-c2ccccc2)c2c1C1(C(=O)N(C(C)C)c3ccccc31)C(C#N)=C(N)O2 (stereo not drawn),81,0,0,0,0,0,12
COc1ccc(-c2cc(=O)n(-c3ccc([N+](=O)[O-])cc3)[nH]2)cc1,90,0,0,0,0,0,5.4
CCOC(=O)C1CCCN(C(=O)c2cc(S(=O)(=O)N3CCCCC3)ccc2Cl)C1 (stereo not drawn),0,0,0,0,0,0,-
Cc1cc(C)c(Nc2ncccc2C(=O)O)c(C)c1,0,0,0,0,0,0,-
CC(CC(=O)Nc1cc(C)ccn1)=NNC(=O)C(=O)Nc1cccc(C)c1,-,0,-,-,-,-,-
CC(=O)Nc1cccc(NC(=O)CSc2ncc(C(=O)Nc3ccccc3)c(=O)n2C)c1,47,0,0,0,0,0,40
CC1=NNC(=O)C1C(c1ccc(F)cc1)C(C#N)C#N (stereo not drawn),85,0,0,0,0,0,17
CC(C)(C)Nc1nc(Cl)nc(N(C#N)CN2C(=O)c3ccccc3S2(=O)=O)n1,51,0,0,0,0,0,39
O=[N+]([O-])c1ccc(O)c(C=Nn2c(-c3ccccc3)n[nH]c2=S)c1,-,0,-,-,-,-,-
O=C(O)c1cccc(NC2=C(n3nnc4ccccc43)C(=O)c3ccccc3C2=O)c1,78,0,0,0,0,0,1.9
SMILES,RecA intein inh,Mtb hypoxia inh,Mtb betalactam,Mtb UGM inh,FadD28 binding,Rv3671c protease,GFP chromo cs
N=c1c2c(-c3ccccc3)c(-c3ccccc3)n(Cc3ccco3)c2ncn1Cc1ccccc1,59,0,0,0,0,0,5.2
Cc1ccc(C2=NN(C(=O)CCl)C(c3cccs3)C2)o1 (stereo not drawn),74,-,0,0,0,0,4.6
O=C(CCl)N1c2ccccc2CCc2ccccc21,80,-,0,0,0,0,22
CCOc1ccc(CN2CCN(CC3=Cc4cccc(OC)c4OC3)CC2CCO)cc1 (stereo not drawn),42,0,0,0,0,0,0
FC(F)(F)c1cccc(Oc2nc(-c3ccccc3)nnc2C(F)(F)F)c1,58,0,0,0,0,0,1.5
CN(C)CCOc1ccc(C(C)(C)c2ccccc2)cc1,0,-,0,0,0,0,-
CC(C)[C@H](NC(=O)OC(C)(C)C)c1nnc(S(=O)(=O)Cc2c(F)cccc2Cl)o1,56,0,0,0,0,0,23
Cc1ccc(N2C(=O)C(Cl)=C(N3CCOCC3)C2=O)cc1Cl,74,0,0,0,0,0,?
CCC(CC)NC(=O)c1cccc(Oc2ccccc2)c1,0,0,0,0,0,0,-
CC(=O)Nc1ccc(NC(=O)CSc2ncc(C(=O)Nc3ccc(Cl)cc3)c(=O)n2C)cc1,0,0,0,0,0,0,-
Cc1oc(-c2ccccc2F)nc1CS(=O)(=O)CC(=O)NCCN1CCCC1,0,0,0,0,0,0,-
Cc1cc(C)c(S(=O)(=O)Nc2cc(SCC(=O)O)c(O)c3ccccc23)cc1C,97,0,0,0,-,0,0.87
CN(C(=O)C(Cl)Cl)c1ccc(OC(=O)c2ccco2)cc1,36,0,0,0,0,0,0
CCCCNC(=O)C(c1ccc(OCC(=O)OC)c(C(=O)OC)c1)N(CCc1ccccc1)C(=O)CCCCCN1C(=O)NC(c2ccc(-c3ccccc3)cc2)C(C(=O)OCc2ccccc2)=C1C (stereo not drawn),-,0,-,-,-,-,-
O=[N+]([O-])c1c(Nc2ccccc2O)cc(Cl)c2nonc12,96,0,0,0,0,-,1.5
Cc1ccc(C2=NN(C(=O)CCC(=O)O)C(c3cccs3)C2)cc1 (stereo not drawn),0,0,0,0,0,0,-
CCC(=NC1CC1)c1c(O)n(-c2ccc(OC)cc2)c(=O)[nH]c1=O,0,0,0,0,0,0,-
CC(C)N(c1ccccc1)c1ccc(NC(=O)CCl)cc1,51,0,0,0,0,0,8.7
Nc1ccccc1S(=O)(=O)NC1=NCCCCC1,30,0,0,0,0,0,0
CCCc1nnc(NC(=O)c2nc(S(=O)(=O)Cc3ccc(C)cc3)ncc2Cl)s1,85,-,0,0,0,0,0
N/C(=N\O)c1cn(Cc2ccccc2Cl)c2ccccc12,0,-,0,0,0,0,-
C/C(CC(=O)Nc1ccc(N(C)C)cc1)=N\NC(=O)c1ccccc1Cl,-,-,-,-,0,-,-
COc1ccc2c(CC(=O)Nc3nccs3)coc2c1,0,0,0,0,0,0,-
CCC/C=C/c1ccc(CN2C(C(C)C)C(=O)N(Cc3cn(CCOCOC)nn3)CCS2(=O)=O)cc1 (stereo not drawn),-,-,-,-,0,-,-
Cc1ccccc1CS(=O)(=O)c1snnc1C,44,0,0,0,0,0,0
SMILES,RecA intein inh,Mtb hypoxia inh,Mtb betalactam,Mtb UGM inh,FadD28 binding,Rv3671c protease,GFP chromo cs
CNC(C)Cc1ccccc1Sc1ccc(O)cc1 (stereo not drawn),0,0,0,0,0,0,-
Cc1nn(-c2cccc(Cl)c2)c2c1C(c1cccnc1)C(C#N)=C(N)O2 (stereo not drawn),34.7,0,0,0,0,0,21.3
COc1ccc(N2C(=O)C(Cl)=C(N3CCCC(C)C3)C2=O)cc1 (stereo not drawn),0,0,0,0,0,0,-
COc1ccc(-n2c(C)cc(C)c(C(C)=O)c2=S)cc1,0,0,0,0,0,0,-
O=C1C(Cl)=C(Nc2ccc(O)cc2)C(=O)c2ccccc21,94.5,0,0,0,0,0,2.5
C/C(CC(=O)Nc1ccccn1)=N\NC(=O)c1cccc(C)c1,41,-,0,0,0,0,37
CC1=NN(c2ccccc2)C(=O)C1=C(C)C,55,0,0,0,0,0,8.5
